The results in this text go back to PubChem BioAssay AID1942 (Johns Hopkins Ion Channel Center, 2009).

Screen size: about 2,400 compounds; about 580 (24%) were called active. The list is a sample of the results. Values without a mark were called inactive.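 The calls were made as follows: active = activity change at or above the mean plus 3 SD of buffer wells without dofetilide, per plate; inactive = the rest.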

This experiment deals with Potassium voltage-gated channel subfamily KQT member 2 (Rattus norvegicus) (UniProt O88943). As to the kind of experiment: rat KCNQ2 channel activation by compounds alone, confirmation, counter-screen for hERG block protector project, cell-based, CHO, FluxOR thallium flux (AID 1942).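 Also: normalized value minus buffer-control mean plus three SD of buffer wells.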 Conditions: CHO-KCNQ2 cells, FluxOR thallium flux fluorescence; at 10 µM; active compounds read high.
Potassium voltage-gated channel subfamily KQT member 2 (Rattus norvegicus), sequence (O88943 whole entry, looked up): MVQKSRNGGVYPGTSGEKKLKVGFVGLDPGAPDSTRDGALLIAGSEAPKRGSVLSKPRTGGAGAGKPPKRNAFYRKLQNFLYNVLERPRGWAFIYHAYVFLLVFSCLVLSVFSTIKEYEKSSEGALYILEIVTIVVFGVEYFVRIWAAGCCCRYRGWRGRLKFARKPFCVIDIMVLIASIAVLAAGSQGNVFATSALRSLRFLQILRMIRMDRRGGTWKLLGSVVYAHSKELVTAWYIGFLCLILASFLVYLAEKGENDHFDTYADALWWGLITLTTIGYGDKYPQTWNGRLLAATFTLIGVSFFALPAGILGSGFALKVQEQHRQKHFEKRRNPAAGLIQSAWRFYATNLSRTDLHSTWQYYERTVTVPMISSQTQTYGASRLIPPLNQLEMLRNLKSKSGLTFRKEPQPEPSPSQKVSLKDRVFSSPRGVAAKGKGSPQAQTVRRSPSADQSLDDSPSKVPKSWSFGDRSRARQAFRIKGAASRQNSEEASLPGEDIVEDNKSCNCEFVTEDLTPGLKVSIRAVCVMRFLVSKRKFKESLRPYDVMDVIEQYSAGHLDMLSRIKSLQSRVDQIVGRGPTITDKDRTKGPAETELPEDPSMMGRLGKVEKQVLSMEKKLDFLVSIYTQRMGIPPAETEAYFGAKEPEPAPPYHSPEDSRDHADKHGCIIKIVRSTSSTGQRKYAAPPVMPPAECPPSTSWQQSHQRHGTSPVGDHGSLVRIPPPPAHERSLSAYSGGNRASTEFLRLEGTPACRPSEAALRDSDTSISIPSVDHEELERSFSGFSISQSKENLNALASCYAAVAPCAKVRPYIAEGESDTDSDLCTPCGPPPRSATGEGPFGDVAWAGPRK
Take `CCOc1ccc2[nH]c(=O)c(CN(Cc3ccc(C)cc3)C(=O)N3CCCC3)cc2c1`: the activity change, less the hit threshold was -12.4%.
The result for `CCC(=O)NC(c1cccs1)c1ccc2cccnc2c1O` (configuration not stated) reads -16.7%; that for `OCCN1CCN(c2ncnc3c2sc2nc(N4CCOCC4)c4c(c23)CCC4)CC1`, -19.1%; that for `CCOC(=O)c1nc(C)n(-c2ccc(Cl)cc2)n1`, -12.5%.
Regarding `Cc1ccc(OCc2ccoc2C(=O)O)cc1C`, the activity change, less the hit threshold is 23.9% (active).
Regarding `Cc1nn(-c2ccccc2)c(C)c1S(=O)(=O)O`, the activity change, less the hit threshold is -13.9%.
Under `C=Cc1ccc(Cn2c(=O)n(CCCOC)c(=O)c3sccc32)cc1` stands -28.9%; under `Cc1cccc(N=Cc2cc(Br)cc(Cl)c2O)c1`, 30.4% (active); under `CN1CCN(S(=O)(=O)c2cccc(S(=O)(=O)c3ccc(Cl)cc3)c2)CC1`, -17.8%.
As for `Cc1ccc(NC(=S)NC(=O)c2ccc(-c3ccccc3)cc2)cc1`, the activity change, less the hit threshold was -11%.
Under `Nc1ncnc(Oc2cccc3cccnc23)c1[N+](=O)[O-]` stands -25.4%; under `CC(=O)Nc1ccc2nc(NC(=O)c3ccc([N+](=O)[O-])o3)sc2c1`, -16.8%.
With `COc1ccc(-n2nc(C)cc2Nc2ccccc2C(=O)O)cc1`, the activity change, less the hit threshold is 21.8% (active).
The result for `NC(=O)C1CCN(C(=O)CC(c2ccccc2)c2ccccc2)CC1` reads -24%; that for `O=C(COC(=O)c1cc[n+]([O-])cc1)Nc1cc([N+](=O)[O-])ccc1Cl`, -11.7%.
Take `Cc1ccccc1Cn1nc(C)c(NC(=O)c2ccccc2)c1C`: the activity change, less the hit threshold is 51.6% (active).
Under `COc1ccc(-c2nn(-c3ccccc3)cc2C(=O)Nc2cccc(C(=O)O)c2)cc1[N+](=O)[O-]` stands -18.7%; under `C=CCSC1=C(C#N)C(c2ccccc2)CC(=O)N1` (configuration not stated), -23.3%; under `O=C(NC(=S)Nc1ccccc1N1CCCC1)c1ccco1`, 11.2% (active).
Under `Cc1ccccc1C(=O)NNC(=O)c1cccc([N+](=O)[O-])c1` stands -19.8%; under `Cc1ccc(S(=O)(=O)c2nnn3c2nc(N2CCOCC2)c2ccccc23)c(C)c1`, -20.7%.
The result for `CSCC[C@H](NC(=O)Nc1ccc(C)cc1C)C(=O)O` reads -12%.
`COc1ccc(/C=C2\SC(=N)N(c3nccs3)C2=O)cc1OC`: the activity change, less the hit threshold is -16.2%.
Under `O=C(Nc1ccc(N2CCOCC2)cc1)c1ccc(S(=O)(=O)N2CCCCC2)cc1` stands -20.8%; under `C=CCNC(=O)COc1ccc(Oc2ccccc2)cc1`, -6.4%; under `CCCCNC(=S)NNC(=O)c1ccc2c(c1)OCO2`, -24.3%.
Under `COC(=O)CCn1[nH]c(=O)c2ccccc2c1=O` stands -15.8%; under `CC1=NNC(=O)C1CC(=O)N/N=C/C=C/c1ccccc1` (configuration not stated), -21.4%; under `CC1Cc2ccccc2N1C(=S)NC(=O)c1ccc(Cl)cc1Cl` (configuration not stated), 52.5% (active).
Under `COc1cccc(C(=O)Nc2cccc(-c3ccc(N4CCOCC4)nn3)c2)c1` stands -17.8%; under `COCCn1c(=S)[nH]c2sc3c(c2c1=O)CCCC3`, 31.9% (active); under `COc1ccc(NC(=S)Nc2ccccn2)cc1`, -16.1%.
As to `Clc1ccc(Nc2nc3cccnc3s2)cc1`, the activity change, less the hit threshold was -20.7%.
Consider `O=C(COc1ccc2c3c(c(=O)oc2c1)CCC3)N[C@@H](Cc1ccccc1)C(=O)O`, for which the activity change, less the hit threshold was 8.1% (active).
Consider `CCc1ccc(/C=C/C(=O)c2cc(Br)ccc(=O)c2O)cc1`, for which the activity change, less the hit threshold was -8.6%.
Under `c1ccc2c(c1)c1ccccc1n1c(-c3ccc4c(c3)OCO4)nnc21` stands -10%; under `COc1ccc(C(=O)NNC(=O)C(=O)Nc2ccc(C)c(Cl)c2)cc1`, -0.2%; under `N#Cc1c(NC(=O)c2cc(-n3cnnc3)ccc2Cl)sc2c1CCCC2`, -10.6%.
As for `Cc1cccc(-n2c(=S)[nH]c3sc4c(c3c2=O)CCc2ccccc2-4)c1`, the activity change, less the hit threshold was -19.9%.
Turning to `Cc1ccc(NC(=S)c2nc3ccccc3s2)cc1`, the activity change, less the hit threshold was -9.6%.
As to `CC(C)CN(C(=O)COC(=O)CNC(=O)c1ccccc1F)c1c(N)n(Cc2ccccc2)c(=O)[nH]c1=O`, the activity change, less the hit threshold was -7.7%.
The result for `CN(Cc1cccc(C(F)(F)F)c1)Cc1nc(-c2cnccn2)no1` reads -21.7%.
For the molecule `CCOC(=O)NC(=O)/C(C#N)=N\Nc1ccc(Cl)cc1`, the activity change, less the hit threshold was -17.6%.
For `C=CCn1c(=S)[nH]c2ccc(Br)cc2c1=O`, the activity change, less the hit threshold is 12.4% (active).
As for `CCC1(c2ccc(Cl)cc2)NC(=S)N(c2ccc(C)cc2)N1` (configuration not stated), the activity change, less the hit threshold was 83.8% (active).
As for `Clc1ccc(Cc2ccccc2)nn1`, the activity change, less the hit threshold was -12.9%.
Under `C[n+]1ccccc1/C=C/c1c(F)cccc1F` stands -10.9%; under `CSC(=S)N/N=C/c1ccc(Br)cc1`, -6.8%.
Under `C=CCOc1ccccc1/C=c1\sc2nc(=O)c(C)nn2c1=O` stands -17.3%; under `NC(=O)C1CCN(C(=O)c2cc3c(s2)CCCC3)CC1`, 12% (active); under `C=CCn1c(O)c(N=NC(=S)Nc2ccc(OC)c(Cl)c2)c2ccccc21`, 3.8% (active).
Under `CCC(=O)Nc1ccc(C(=O)NNC(=O)c2cc([N+](=O)[O-])cc([N+](=O)[O-])c2)cc1` stands -17.8%; under `Cc1oc(/N=C/c2ccc(F)cc2)c(C#N)c1C`, -16.1%.
For `O=C(COC(=O)C1CCC(=O)N1)Nc1ccc(Oc2ccccc2)cc1` (configuration not stated), the activity change, less the hit threshold is -11%.
As to `O=C(CCc1ccc(S(=O)(=O)N2CCCCC2)cc1)c1nnc(-c2ccccc2)o1`, the activity change, less the hit threshold is -13.3%.
Under `Cc1ccc(-c2cc(-c3n[nH]c(=S)o3)c3ccccc3n2)cc1` stands 37.2% (active); under `COc1ccc(C(=O)NNC(=O)C(=O)Nc2ccc(C)cc2)cc1`, 22.4% (active); under `Cc1csc(NC(=O)c2cn3ccccc3n2)n1`, -15.1%.
For the molecule `CC(C)C(=O)Nc1ccc(NC(=O)CCc2ccccc2)cn1`, the activity change, less the hit threshold is -23.2%.
Under `Fc1ccccc1NC(=S)N/N=C/c1ccccc1Br` stands -25.7%.
Turning to `Cc1cc2nccc(-c3ccc(Cl)cc3Cl)n2n1`, the activity change, less the hit threshold was -9.7%.
The result for `Cc1nc(NCc2cccnc2)c2c3c(sc2n1)CC(C)CC3` (configuration not stated) reads 26.7% (active); that for `CC1CCCC(C(=O)OCc2ccccc2)N1` (configuration not stated), -16.7%.
`Cc1cc(Cl)ccc1OC(C)C(=O)NCCc1ccc2c(c1)OCCO2` (configuration not stated): the activity change, less the hit threshold was -30.8%.
The result for `Cc1ccc(OC(=O)c2sc3ncn(C)c(=O)c3c2C)cc1` reads -29.2%; that for `Cc1snnc1C(=O)NC(=S)Nc1ccccc1`, 30.3% (active).
In the case of `COc1cc2c(=O)nc3n(c2cc1OC)C(c1ccccc1)N=C(N)N3` (configuration not stated), the activity change, less the hit threshold was -18.8%.
The result for `CCC(C)N(C(=O)CSc1nnc(NC(C)C)s1)C1CCS(=O)(=O)C1` (configuration not stated) reads -15.4%.
`COC(=O)Cn1c(=NC(=O)c2sc3ccccc3c2Cl)sc2cc(S(N)(=O)=O)ccc21`: the activity change, less the hit threshold was -18.9%.
The result for `O=c1c2cc(Cl)ccc2nc(-c2ccccc2)n1O` reads 27.1% (active); that for `COc1ccc(-n2c(SCC#N)nnc2-c2cccnc2)cc1`, -24.2%.
Under `CN(C(=O)CCc1ccccc1)c1nnc(-c2ccncc2)s1` stands -20.2%; under `CC(C)OC(=O)CSc1nnc(C2CCCCC2)n1N`, -21.8%.
With `O=C(O)c1ccccc1NC(=O)C1CCN(S(=O)(=O)c2cccc3nsnc23)CC1`, the activity change, less the hit threshold is -7%.
For `CCOC(=O)c1sc2nc(C)[nH]c(=S)c2c1C`, the activity change, less the hit threshold is 4.9% (active).
Under `CCn1c2ccccc2c2cc(NC(=O)COc3ccccc3)ccc21` stands -20.7%.
Under `COc1cccc(/C=N/n2c(SC)nnc2-c2ccccc2)c1O` stands 2.8% (active); under `COc1cc2c(cc1OC)C(C)N(C(=S)NC(=O)c1ccccc1)CC2` (configuration not stated), -10.9%.
As to `CCOc1ccc2nc(N3C(=O)/C(=C/c4ccc(Cl)cc4)NC3=S)sc2c1`, the activity change, less the hit threshold is -21.3%.
For `Cc1oc2ccc(OCc3ccc(Cl)cc3)cc2c1C(=O)O`, the activity change, less the hit threshold was -3.6%.
Regarding `O=C(NC(=S)NCCc1ccc(Cl)cc1)c1ccco1`, the activity change, less the hit threshold was -7.7%.
Under `O=C(COc1ccc(S(=O)(=O)NCc2ccccc2)cc1Cl)NCC1CCCO1` (configuration not stated) stands -14.4%; under `CCN(CC)C(=S)NC(=O)c1ccc(Cl)cc1Cl`, 9% (active).
As for `Cc1cc(NC(C)C)n2c(nc3ccccc32)c1C#N`, the activity change, less the hit threshold was -21.5%.
The result for `Cc1cc(C)cc(-n2c(C)cc(/C=N/NC(=O)CN(c3c(C)cccc3C)S(C)(=O)=O)c2C)c1` reads -19.4%; that for `CCc1ccccc1N(CC(=O)NC(C)c1ccccc1)S(C)(=O)=O` (configuration not stated), -20.5%; that for `CCCCCCCCCCn1c2c(c(=N)c3c1CCC3)CCC2`, 26.3% (active).
The result for `CC(C)c1ccc(/C=N/n2c(COc3ccccc3)n[nH]c2=S)cc1` reads -16.5%; that for `O=c1oc2ccccc2c(Cl)c1CN1CCCCC1`, 8.6% (active); that for `Fc1ccc(N2CCN(c3ccc4c(C(F)(F)F)cc(C(F)(F)F)nc4n3)CC2)cc1`, -19.8%.
On to `CCOc1ccc(NC(=O)CS(=O)CC(=O)NC2CCCc3ccccc32)cc1` (configuration not stated), for which the activity change, less the hit threshold is -13.6%.
The result for `COc1ccc(NC(=S)NC(=O)c2ccc(Br)o2)cc1` reads 11.8% (active); that for `COc1ccc(C2N=C(c3ccccc3)C(C)(C)N2O)cc1` (configuration not stated), -18.6%; that for `Cc1ccc(N2CCN(C(=O)N3CCCC3)CC2)cc1C`, 3.3% (active).
Under `CC(C)C(=O)N(c1ccc(F)cc1)C1C=CS(=O)(=O)C1` (configuration not stated) stands -12.6%; under `CC(C)CNC(=S)NC(=O)c1ccc(Cl)cc1`, -3.9%.
The result for `COc1ccc(C(=O)NC(=S)NCCO)cc1Br` reads -13.1%.
